# ± gives the uncertainty stated by the source.
# Tested on: HEK293T-Rex XBP1-RLuc
# Experiment: XBP1-RLuc splicing reporter activation, triplicate, relative to 500 nM thapsigargin (% of thapsigargin); higher = stronger IRE1/XBP1s reporter activation
# Details: 6.8 µM; 18 h; screen: confirmation
# Procedure: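 HEK293T-Rex cells stably expressing the ERSE-firefly luciferase (BiP promoter, ATF6-preferring) or XBP1-splicing Renilla luciferase (IRE1/XBP1s) reporter, 1536-well plates, compound at 6.8 µM for 18 hr at 37 °C; luminescence read […] and expressed as % activation = 100*(compound - median DMSO)/(median 500 nM thapsigargin - median DMSO). Primary screen was single-pass; confirmation screen in triplicate (mean ± SD).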
row,SMILES,XBP1-RLuc splicing reporter activation
1,COc1ccccc1/C=C/C(=O)Nc1ccc(Cl)cn1,-1.93 ± 1.5
2,CCOC(=O)c1sc(NC(=O)c2cccc3ccccc23)nc1C,2.85 ± 0.37
3,COc1cccc(C(=O)/C=C/Nc2cc(C)ccc2O)c1,10.2 ± 0.47
4,N#C/C(=C/c1ccc(O)c(O)c1)c1nc2ccccc2s1,19.7 ± 0.5
5,O=C(Nc1ccccc1O)c1ccc(C(=O)c2ccccc2)cc1,10.4 ± 0.77
6,CCCCCCc1ccc(-c2ncc(N)cn2)cc1,12.9 ± 0.42
7,O=[N+]([O-])c1ccc(N/N=C/c2ccccc2O)cc1,2.37 ± 0.96
8,O=C1N/C(=C/c2ccc(O)cc2)C(=O)N1c1ccccc1,49 ± 4.5
9,COc1cccc(Nc2nc(-c3ccc(OC)c(F)c3)cs2)c1,1.64 ± 0.88
10,COc1ccc(/C=N/c2sc3c(c2C(N)=O)CCCC3)cc1,2.45 ± 0.41
11,CC(C)c1ccc(/C=N\NC(=O)c2ccccc2)cc1,6.81 ± 0.33
12,CCOc1ccc2nc(NC(=O)c3ccn(C)n3)sc2c1,-1.23 ± 2
13,Cc1cc(C)nc(Nc2nc(-c3ccc(O)c(O)c3)cs2)n1,13.9 ± 9.7
14,COc1ccc(-c2cc(C(=O)Nc3cc(C)ccc3O)on2)cc1OC,10.9 ± 1.2
15,Nc1nc(Nc2ccccc2)cc(-c2ccccc2)n1,1.44 ± 0.87
16,Nc1ccc2nc(-c3ccc(Br)cc3)[nH]c2c1,12.5 ± 2
17,Nc1ccc2nc(-c3ccccn3)[nH]c2c1,18.7 ± 1.1
18,OCCNc1nc(Nc2ccc(Cl)cc2)nc2ccccc12,32.6 ± 2.5
19,CCOc1ccc(/C=C(\C#N)c2[nH]nc(N)c2C#N)cc1OCC,7.63 ± 1
20,Cc1ccc(/C=N/NC(=O)c2cccc(F)c2)cc1,2.01 ± 0.32

row,SMILES,XBP1-RLuc splicing reporter activation
1,Cc1cccc2c1[nH]c1nc(N/N=C\c3c[nH]c4ccccc34)nnc12,21.8 ± 1.6
2,O=C(/C=C/c1ccccc1)Nc1ccc(Br)cn1,0.069 ± 1.1
3,COc1cc2ccccc2cc1C(=O)N/N=C/c1cccs1,3.81 ± 0.66
4,COc1ccc(C2C=C3Oc4ccccc4N=C3NN2)cc1 (stereo not given),4.19 ± 0.13
5,O=[N+]([O-])c1ccc(/C=C/c2ccc(O)cc2)cc1,19.2 ± 1.3
6,N/C(=N\N=C\c1ccc(O)c(O)c1)c1nonc1N,19.5 ± 0.38
7,O=C(NCCc1ccc(O)cc1)c1ccc2nc(-c3csc4ccccc34)sc2c1,18.8 ± 1.8
8,O=C1N/C(=C/c2ccc(O)cc2)C(=O)N1Cc1ccc(Br)cc1,33.3 ± 4.9
9,COc1ccc(/C=C/c2nc3cc([N+](=O)[O-])ccc3s2)cc1O,4.47 ± 0.66
10,Cc1ccc(O)c(-c2cc(-c3cccs3)[nH]n2)c1,7.79 ± 0.86
11,CC(=O)Oc1ccc2cc(NC(=O)c3ccc(C)cc3)c(=O)oc2c1,12.1 ± 1.8
12,OCCNc1nc(Nc2ccc(Cl)c(Cl)c2)nc2ccccc12,42.7 ± 1.8
13,CCc1cc2c(=O)c(-c3ccc4c(c3)OCCO4)coc2cc1OC,12.2 ± 0.77
14,COc1ccc(/C=C(\C#N)c2nc(-c3ccco3)cs2)cc1O,4.32 ± 0.33
15,COc1ccc(/C=N/NC(=O)c2cccc(F)c2)cc1Br,1.01 ± 0.87
16,Cc1ccc(O)c(NC(=O)CSc2n[nH]c(C)c2[N+](=O)[O-])c1,16.6 ± 2.4
17,N#C/C(=C\c1ccc(O)c(O)c1)c1nc2ccccc2[nH]1,12.6 ± 0.2
18,O=C(Nc1ccc2c(c1)OCCO2)C(=O)Nc1ccccc1Cl,-0.329 ± 3.7
19,Oc1ccc(-c2cn3ccccc3n2)cc1O,20.8 ± 2
20,Cc1nn(-c2ccc(F)cc2)c2ncc(C(=O)NCc3ccco3)c(Cl)c12,110 ± 9.1

# From the supplement of paper PMC4954754
